Experimental data published in PubChem BioAssay AID720549 (National Center for Advancing Translational Sciences (NCATS), 2013).
Records with an inconclusive call do not appear. Values without a mark were called inactive. The source made the active and inactive calls. The call rests on the fitted dose curve; in most records, active means well fitted inhibition curve with a large enough effect; inconclusive means small, poorly fitted or top-dose-only effect; inactive means flat fitted curve, though single readings scatter.

molecular target: RecQ-like DNA helicase BLM (Homo sapiens) (UniProt P54132); assay: qHTS for Inhibitors of Bloom's syndrome helicase (BLM): Helicase ATPase Orthogonal Confirmatory Assay for SAR; conditions: purified BLM helicase ATPase activity assay; series mostly up to 57.1 µM; activity change, negative = inhibition: at the top concentration
Sequence (P54132 whole entry, looked up): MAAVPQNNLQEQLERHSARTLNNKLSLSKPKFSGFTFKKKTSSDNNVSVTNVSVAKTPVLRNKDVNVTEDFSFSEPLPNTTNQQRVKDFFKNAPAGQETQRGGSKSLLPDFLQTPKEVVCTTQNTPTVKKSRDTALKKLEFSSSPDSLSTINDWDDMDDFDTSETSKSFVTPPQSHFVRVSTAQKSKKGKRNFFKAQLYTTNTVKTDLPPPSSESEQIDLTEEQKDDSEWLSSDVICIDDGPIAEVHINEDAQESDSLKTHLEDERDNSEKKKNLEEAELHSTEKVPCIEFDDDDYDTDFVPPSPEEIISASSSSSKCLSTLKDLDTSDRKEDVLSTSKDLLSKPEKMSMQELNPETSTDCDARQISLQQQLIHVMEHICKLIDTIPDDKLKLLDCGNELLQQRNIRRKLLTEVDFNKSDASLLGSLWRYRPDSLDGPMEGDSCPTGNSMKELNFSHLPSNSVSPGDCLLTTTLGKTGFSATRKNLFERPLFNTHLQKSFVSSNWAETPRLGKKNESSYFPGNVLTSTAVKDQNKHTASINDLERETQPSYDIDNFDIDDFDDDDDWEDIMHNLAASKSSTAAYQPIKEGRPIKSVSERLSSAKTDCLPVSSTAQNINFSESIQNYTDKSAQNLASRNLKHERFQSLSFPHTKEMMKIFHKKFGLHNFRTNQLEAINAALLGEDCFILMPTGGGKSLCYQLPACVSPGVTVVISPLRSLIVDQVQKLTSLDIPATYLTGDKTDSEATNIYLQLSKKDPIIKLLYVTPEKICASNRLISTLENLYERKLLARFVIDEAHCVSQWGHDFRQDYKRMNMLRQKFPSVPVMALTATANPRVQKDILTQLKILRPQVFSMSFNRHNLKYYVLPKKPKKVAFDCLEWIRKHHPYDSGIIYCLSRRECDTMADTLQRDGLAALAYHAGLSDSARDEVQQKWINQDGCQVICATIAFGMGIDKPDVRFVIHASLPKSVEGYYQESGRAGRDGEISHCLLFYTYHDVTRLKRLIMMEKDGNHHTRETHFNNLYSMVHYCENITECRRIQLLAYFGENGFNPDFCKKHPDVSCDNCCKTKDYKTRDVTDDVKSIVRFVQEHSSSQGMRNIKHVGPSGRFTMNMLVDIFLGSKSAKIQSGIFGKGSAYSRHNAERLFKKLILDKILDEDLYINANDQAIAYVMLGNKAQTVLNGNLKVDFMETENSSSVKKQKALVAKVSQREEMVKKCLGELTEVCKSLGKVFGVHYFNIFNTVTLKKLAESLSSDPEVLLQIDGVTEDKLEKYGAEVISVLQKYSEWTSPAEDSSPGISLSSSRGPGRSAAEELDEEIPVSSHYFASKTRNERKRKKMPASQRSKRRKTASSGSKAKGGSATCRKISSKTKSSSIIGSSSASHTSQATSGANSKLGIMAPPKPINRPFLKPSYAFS
Excerpt: Human RecQ DNA helicases participate in maintenance of genome stability and DNA repair. While other types of helicases have been explored as targets for drug development, members of the RecQ family have remained less well characterized. Mutations of the Bloom helicase gene have been associated with the rare human genetic disease called Bloom syndrome. […] Moreover, identified inhibitors can be used in cells and animal models to examine the consequences of inhibition on the survival of cancer cells where it has been shown that BLM plays an important role.
A fluorescence-based, biochemical assay in 1536 well format was developed to evaluate inhibition of BLM DNA unwinding activity. This assay was used to screen the MLPCN library. The resulting compounds were subjected to orthogonal and secondary biochemical assays to triage the initial hits, to classify compounds based on mode of action and to derive structure activity relationships (SARs) of candidate effectors. The data herein is the result of the Helicase ATPase orthogonal confirmatory assay. This luminescence assay employs a purified BLM enzyme and a single stranded BLM oligo substrate ([…]). For this assay increase in luminescence signal is greater than or equal to 700 RLU. Inhibition is the desired outcome for this assay.
NIH Chemical Genomics Center [NCGC]
NIH Molecular Libraries Probe Centers Network [MLPCN]
Assay Submitter (PI): Opher Gileadi, Structural Genomics Consortium, University of Oxford, UK
Three microliter of reaction buffer (25mM Tris-HCl pH 8.0, 50mM NaCl, 2mM MgCl2, 1mM DTT, and 0.01% Tween- 20, and 2nM BLM enzyme) was dispensed into a 1536-well assay plates (Greiner, solid white medium-binding) via Aurora Discovery BioRAPTR Flying Reagent Dispenser (FRD). Compounds (23nl each in columns 5-48) and control (23nl each in column 2 as dose-response) were transferred via a Kalypsys pintool equipped with a 1536-pin array. The plates were incubated for 15 min at room temperature followed by addition of 1 ul of substrates (200nM single-stranded oligonucleotide and 100uM ATP, final concentrations) to start the reaction. After 15 min., the reaction was terminated by the addition of 2.5ul of ADP-Glo Reagent I (Promega) to each well and incubation at room temperature for 30 min. Next, 5ul of ADP-Glo Reagent II (Promega) was added to each well. After 30 min at room temperature, the luminescence signal was detected using the ViewLux CCD imager. The data was normalized against no-inhibitor and no-enzyme controls and the resulting percent inhibition data were fitted to a sigmoidal dose response using a four-parameter Hill equation.

| Compound | activity change, negative = inhibition [%] | Potency |
| --- | --- | --- |
| Cc1cc(NC(=O)Nc2nnc(-c3cccnc3)s2)ccc1F | -13.4 | – |
| O=C(Nc1ccc2ccccc2c1)Nc1nnc(-c2ccccc2)s1 | 0.431 | – |
| O=c1c(Nc2ccc(F)c(C(F)(F)F)c2)c(Nc2nnc(-c3ccncc3)s2)c1=O | -11.3 | – |
| CN(C(=O)Nc1ccc2ccccc2c1)c1nnc(-c2ccncc2)s1 | -14.4 | – |
| O=C(Nc1ccc(-n2cncn2)c(C(F)(F)F)c1)Nc1nnc(-c2ccncc2)s1 | – | 20.4 µM (active) |
| O=C(Nc1ccc(Cl)c(Cl)c1)Nc1cccc(-c2ccncc2)n1 | -17.9 | – |
| Cc1ccccc1-c1nnc(NC(=O)Nc2ccc3ccccc3c2)s1 | -2.23 | – |
| O=C(Nc1ccc(Cl)c(Cl)c1)Nc1ncc(-c2ccncc2)s1 | -7.96 | – |
| O=C(Nc1ccc2ccccc2c1)Nc1nnc(-c2ccc(F)cc2)s1 | -3.34 | – |
| O=C(Nc1ccc(-n2ccnc2)c(F)c1)Nc1nnc(-c2ccncc2)s1 | – | 14.5 µM (active) |
| S=C(Nc1ccc(Cl)c(Cl)c1)Nc1nnc(-c2ccncc2)s1 | – | 2.64 µM (active) |
| O=C(Nc1nnc(-c2ccncc2)s1)Oc1ccc2ccccc2c1 | – | 32.4 µM (active) |
| O=C(Nc1ccc(Cl)c([N+](=O)[O-])c1)Nc1nnc(C2CCCCC2)s1 | -4.88 | – |
| CC(=O)c1ccc(NC(=O)Nc2nnc(-c3ccncc3)s2)cc1 | -3.59 | – |
| O=C(Nc1ccc(N2CCOCC2)c(F)c1)Nc1nnc(-c2ccncc2)s1 | 6.47 | – |
| CC(C)(C)NC(=O)Nc1nnc(-c2ccncc2)s1 | 23.3 | – |
| O=C(Nc1ccc2ccccc2c1)Nc1nnc(-c2ccccn2)s1 | -10.8 | – |
| Cc1cc(Nc2c(Nc3nnc(-c4ccncc4)s3)c(=O)c2=O)ccc1Cl | -12.5 | – |
| O=C(Nc1ccc(Cl)c(Cl)c1)Nc1nnc(N2CCNCC2)s1 | -19.8 | – |
| O=C(Nc1ccc(F)c(C(F)(F)F)c1)Nc1cccc(-c2ccncc2)n1 | -25.8 | – |

| Compound | activity change, negative = inhibition [%] | Potency |
| --- | --- | --- |
| O=C(Nc1ccc(Cl)c(Cl)c1)Nc1nc(-c2ccncc2)cs1 | -14 | – |
| O=C(Nc1ccc(Cl)c(C(F)(F)F)c1)Nc1nnc(-c2ccncc2)s1 | 2.12 | – |
| CCCCCCNC(=O)Nc1nnc(-c2ccncc2)s1 | 11.1 | – |
| O=C(Nc1nnc(-c2ccncc2)s1)Nc1cc(C(F)(F)F)ccc1F | 8.53 | – |
| CC(C)(C)c1ccc(-c2nnc(NC(=O)Nc3ccc4ccccc4c3)s2)cc1 | -5.07 | – |
| N#Cc1cc(NC(=O)Nc2nnc(-c3ccncc3)s2)ccc1F | – | 1.02 µM (active) |
| O=C(Nc1ccc(Cl)c(Cl)c1)Nc1ccc(-c2ccncc2)s1 | -6.64 | – |
| CCOC(=O)c1cccc(NC(=O)Nc2nnc(-c3ccncc3)s2)c1 | 2.71 | – |
| O=C(Nc1ccc(Cl)c(Cl)c1)Nc1nnc(-c2ccncc2)o1 | 15.6 | – |
| O=C(Nc1ccc(F)c(C(F)(F)F)c1)Nc1nnc(-c2ccncc2)s1 | -21.6 | – |
| O=C(Nc1ccc2c(c1)OCCO2)Nc1nnc(-c2ccncc2)s1 | 11.9 | – |
| O=C(Nc1ccc2ccccc2c1)Nc1nnc(-c2ccc(Cl)cc2)s1 | -5.57 | – |
| Cc1cc(NC(=O)Nc2nnc(-c3ccncc3)s2)ccc1F | -25.5 | – |
| O=C(Nc1ccc(Cl)c(Cl)c1)Nc1nnc(C2CCCCC2)s1 | -3.66 | – |
| O=C(Nc1ccc2ccccc2c1)Nc1nnc(-c2ccncc2)o1 | 6.97 | – |
| Cc1cc(C)c(-c2nnc(NC(=O)Nc3ccc4ccccc4c3)s2)c(C)c1 | -10.3 | – |
| O=C(Nc1ccc(Cl)c([N+](=O)[O-])c1)Nc1nnc(-c2ccc(F)cc2)s1 | -13.3 | – |
| COc1ccc(-c2nnc(NC(=O)Nc3ccc4ccccc4c3)s2)cc1OC | -6.95 | – |
| O=C(Nc1ccc(Cl)c([N+](=O)[O-])c1)Nc1nnc(-c2ccncc2)s1 | – | 1.82 µM (active) |
| O=c1c(Nc2ccc(Br)c(Br)c2)c(Nc2nnc(-c3ccncc3)s2)c1=O | – | 20.4 µM (active) |
